About 79,000 compounds went through this panel and 15% of them were active in at least one assay; those are over-represented in the sample as a whole. Rule as the data show it: active = growth inhibition above about 70%; inactive = the rest.
Tests used:
[1] = NCI Yeast Anticancer Drug Screen. Data for the rad50 strain (AID 155);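 also: 0% = growth of vehicle-only cultures of the same strain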; details: S. cerevisiae rad50 strain growth inhibition; at 50.0 µM; stronger effect = higher value
Procedure, shortened: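 Compounds were tested on a yeast strain with an engineered DNA damage repair alteration; the reported value is growth inhibition normalised to vehicle treatment.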

[2] = NCI Yeast Anticancer Drug Screen. Data for the mec2-1 strain (AID 157); details: S. cerevisiae mec2-1 strain, at 50.0 µM, stronger effect = higher value
Procedure, shortened: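 Using mec2-1 yeast: add compound, measure growth, express inhibition versus vehicle-treated cultures.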

[3] = NCI Yeast Anticancer Drug Screen. Data for the sgs1 mgt1 strain (AID 161);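 also: 0% = growth of cultures given vehicle only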; details: S. cerevisiae sgs1 mgt1 strain, at 50.0 µM, stronger effect = higher value
Procedure, shortened: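 Percent growth inhibition was derived by comparing compound-exposed mutant yeast with vehicle-exposed cultures. The strain carries alterations in DNA damage repair.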

[4] = NCI Yeast Anticancer Drug Screen. Data for the cln2 rad14 strain (AID 165);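 also: 0% = growth equal to vehicle treated cultures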; details: S. cerevisiae cln2 rad14 strain, at 50.0 µM, stronger effect = higher value
Procedure, shortened: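 Yeast strain cln2 rad14, bearing defects in cell cycle control and DNA repair, serves as the test system; values reflect growth inhibition compared with vehicle.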

[5] = NCI Yeast Anticancer Drug Screen. Data for the bub3 strain (AID 167); details: S. cerevisiae bub3 mutant strain, at 50.0 µM, stronger effect = higher value
Procedure, shortened: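 Growth of a checkpoint-deficient yeast mutant is measured after compound exposure. Values represent inhibition relative to vehicle.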

[6] = NCI Yeast Anticancer Drug Screen. Data for the mlh1 rad18 strain (AID 175); details: S. cerevisiae mlh1 rad18 strain growth inhibition; at 50.0 µM; stronger effect = higher value
Procedure, shortened: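 Steps: expose repair-defective yeast to compound; measure growth; express inhibition against vehicle-treated controls.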

Measured: growth inhibition

CC(=O)OC1C(C)OC(n2cnc3c(=O)[nH]cnc32)C(OC(C)=O)C1OC(C)=O (stereo unspecified)
inactive: [1] 37.1% | [2] 9.25% | [3] 16.4% | [4] -7.3% | [5] 6.25% | [6] 27.8%

CCCCCC[N+]12CC=C3COC(=O)C(C)(O)C(C)(O)C(C)C(=O)OC(CC1)C32 (stereo unspecified)
inactive: [1] 0.7% | [2] -6.15% | [3] -0.25% | [4] 13.7% | [5] -3.35% | [6] 7.85%

CC1C(O)CC23COC(=O)C2=CCCC3C1(C)CCC1COC(=O)C1 (stereo unspecified)
inactive: [1] -5.05% | [2] -21.9% | [3] 17.9% | [4] 5.85% | [5] -10.4% | [6] 7.45%

CCCCCCCCCCCCCCCCOc1ccc(C(=O)O)cc1
inactive: [1] 1.4% | [2] 0.75% | [3] 5.3% | [4] 8.35% | [5] 3% | [6] -16%

N#CC1NCNC1N (stereo unspecified)
inactive: [1] 0.2% | [2] 0.65% | [3] -6.6% | [4] 1.15% | [5] -1.25% | [6] -16.8%

O=C(Nc1ccc(F)cc1)c1cc2c(cc1Cl)Sc1nccn1S2(=O)=O
inactive: [1] -7% | [2] -4% | [3] -8.8% | [4] 16.9% | [5] 3.55% | [6] 2.7%

CCCCCCCCCCCCCCCCCCCCCC(C)C
inactive: [1] -8% | [2] 0.8% | [3] -10.9% | [4] -8.6% | [5] -7.55% | [6] -31.4%

CC(=O)NCCN1CCN(C(C)=O)CC1
inactive: [1] 10.1% | [2] 10.7% | [3] -8.7% | [4] -37% | [5] -13.8% | [6] -15.2%

O=C/C(=C1/C=Cc2cc([N+](=O)[O-])ccc2S1)c1ccccc1
inactive: [1] -6.5% | [2] -18.8% | [3] -11% | [4] -14.8% | [5] -9.05% | [6] -6.6%

CCOC(=O)N1C=Cc2ccccc2C1C(=N)N (stereo unspecified)
inactive: [1] -20.2% | [2] -12.3% | [3] -11% | [4] -7.7% | [5] -6.3% | [6] -13.6%

CCCCCCCCCCCCSCCO
inactive: [1] 20.9% | [2] 10.8% | [3] 39% | [4] 31.4% | [5] 17.1% | [6] 39%

CC/C(=C\c1ccc(OC)cc1)c1ccc(OC)cc1
inactive: [1] -16.1% | [2] -31.1% | [3] 7.05% | [4] 4.75% | [5] 1.75% | [6] -5.05%

O=C(O)C(C(=O)O)C1CCCCC1
inactive: [1] -14.6% | [2] -20.6% | [3] -20.6% | [4] -0.95% | [5] -6.5% | [6] -15.8%

O=C(O)Cc1c(O)ccc2ccccc12
inactive: [1] -32.7% | [2] -16.3% | [3] -34.5% | [4] -29.8% | [5] -38.6% | [6] -3.7%

O=C1NC(=O)C2C3CCC(C3)C12 (stereo unspecified)
inactive: [1] 13.6% | [2] -6.15% | [3] -7.65% | [4] -41.8% | [5] 4.65% | [6] 0.4%

COC(=O)c1c(O)c2c(c3c1OC(C)(C)CC3)OC(C)(C)CC2
inactive: [1] -13.3% | [2] 0.1% | [3] -17.1% | [4] -2.55% | [5] 8.05% | [6] 11.4%

O=C(O)c1cc(Br)cc([N+](=O)[O-])c1
inactive: [1] -9.15% | [2] 15.1% | [3] -14.9% | [4] -49.3% | [5] -16.2% | [6] 21.1%

CCC(CC)CC1CCCCC1O (stereo unspecified)
inactive: [1] -30.7% | [2] -44% | [3] -46.9% | [4] -17.2% | [5] -48.7% | [6] -11.9%

NC(Cc1cccc2ccccc12)C(=O)O (stereo unspecified)
inactive: [1] 14.3% | [2] -1.2% | [3] 10.4% | [4] -48.1% | [5] -7.3% | [6] 5.5%

CC1(C)OCCS1
inactive: [1] -4.2% | [2] 18.1% | [3] 6.7% | [4] 18.6% | [5] 20.6% | [6] 13.9%

CCOC(=O)C(C(C)=O)C(c1ccc(OCc2ccccc2)c(C)c1)C(C(C)=O)C(=O)OCC (stereo unspecified)
inactive: [1] 14.7% | [2] 3.9% | [3] 25.9% | [4] 27.1% | [5] 8.55% | [6] 19.9%
